High-throughput results as filed in PubChem.
3CLpro inhibitor: SARS-CoV 3CLpro protease inhibition | recombinant SARS-CoV 3CLpro, quenched FRET peptide cleavage | inhibition, % at 6 µM | 290,000 tested, 0.14% active | AID 1706; in the data active = inhibition above about 12%
VHR inh abs: blocks human VHR1 dual specificity phosphatase; P51452; recombinant VHR phosphatase, pNPP absorbance; inhibition, % at 13.3 µM; 290,000 tested, 0.52% active; AID 1654; in the data active = inhibition above about 50%
Target sequence (P51452 whole entry, looked up): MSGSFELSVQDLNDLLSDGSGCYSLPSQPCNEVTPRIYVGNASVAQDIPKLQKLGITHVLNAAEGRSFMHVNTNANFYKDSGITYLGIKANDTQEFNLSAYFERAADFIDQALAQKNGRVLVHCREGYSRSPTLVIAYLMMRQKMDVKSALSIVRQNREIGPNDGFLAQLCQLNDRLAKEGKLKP
RecA intein inh: Mtb RecA intein splicing inhibition; P9WHJ3; cell-free RecA intein splicing, fluorescence; inhibition, % (no concentration beside the values); 290,000 tested, 0.75% active; in the data active = inhibition above about 30%;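 also: 0% = vehicle wells and 100% = reference inhibitor control wells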
GDH-TPI counter: inhibits GDH-TPI coupling enzymes, artifact for Mtb FBA screen; GDH-TPI coupled enzyme counterscreen, NADH absorbance; inhibition, % at 4.8 µM; 360,000 tested, 1.2% active; AID 588335;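 also: 0% = DMSO wells and 100% = wells lacking the enzyme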
Mtb FBA inh: Mtb fructose-bisphosphate aldolase inhibition; P9WQA3; purified M. tuberculosis FBA, fluorescence read-out; inhibition, % at 1 µM; 360,000 tested, 2.3% active; in the data active = inhibition above about 27%;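 also: 0% = vehicle and 100% = reference inhibitor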
Target sequence (P9WQA3 whole entry, looked up): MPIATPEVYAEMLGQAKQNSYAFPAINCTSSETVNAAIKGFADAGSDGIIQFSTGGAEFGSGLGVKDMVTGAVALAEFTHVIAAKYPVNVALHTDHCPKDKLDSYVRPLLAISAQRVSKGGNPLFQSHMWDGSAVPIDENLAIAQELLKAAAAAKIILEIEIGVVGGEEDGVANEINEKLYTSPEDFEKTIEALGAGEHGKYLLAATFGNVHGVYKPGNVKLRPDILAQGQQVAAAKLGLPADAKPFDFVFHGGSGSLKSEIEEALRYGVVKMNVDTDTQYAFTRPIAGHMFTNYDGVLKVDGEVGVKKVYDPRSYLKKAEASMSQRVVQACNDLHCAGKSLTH
CCHF vOTU inh: blocks the CCHF virus ovarian tumor domain protease | CCHFV vOTU protease, Pep-AMC fluorescence | inhibition, % at 11.5 µM | 370,000 tested, 0.55% active; also: 0% = vehicle wells with enzyme and 100% = no enzyme wells
GFP chromo cs: counter-screen GFP chromophore formation inhibition; AID 434968; cell-free GFP chromophore formation, fluorescence; shares compounds with RecA intein inh; EC50, µM; 2,100 tested, 83% active; call rule not given here
* = called active by the depositor; i = inactive; . = no result shown. Hits are enriched below; roughly 4.7% of the tested compounds scored in any of these assays. Rule as the data show it, unless noted: active = inhibition above about 30%; inactive = the rest.

SMILES	3CLpro inhibitor	VHR inh abs	RecA intein inh	GDH-TPI counter	Mtb FBA inh	CCHF vOTU inh	GFP chromo cs
O=S1(=O)CC2c3ccccc3CCN2CN1CCc1ccccc1 (stereo unspecified)	.	.	.	.	.	1	.
Cc1oc(-c2ccccc2Cl)nc1CN(C)C(C)c1ccon1 (stereo unspecified)	-1	-27	1	4	1	6	.
CCOC(=O)CNc1nnc(SCC(=O)OCC)[nH]c1=O	0	39	41*	9	3	8	6.3*
Cc1nc2ccccc2c2c1C(=O)N(C)C2=O	-8	-16	58*	6	1	-12	18*
CCOC(=O)CC1C(=O)NCCN1C(=O)c1cc2c(=O)n3ccccc3nc2s1 (stereo unspecified)	-1	17	-114	.	.	.	.
COc1ccc2nc3ccccc3nc2c1N	-3	21	64*	2	2	2	40*
c1cc2cn[nH]c2cc1NC1CCCCCC1	1	1	89*	21	14	-7	16*
Cc1ccc2nc(Cc3ccc(N)cc3)[nH]c2c1	4	38	-1	9	1	9	.
O=C(NCc1ccccn1)c1ccc(Cl)c(S(=O)(=O)NCc2ccccc2)c1	.	.	.	6	0	11	.
CCOC(=O)c1nnn(-c2nonc2-n2cccc2)c1CCl	2	0	70*	5	6	6	12*
Cc1ccc(S(=O)(=O)N[C@@H](Cc2ccccc2)C(=O)CCl)cc1	3	5	93*	-7	1	-2	1.9*
O=S(=O)(c1cccs1)N1CN(Cc2ccc(F)cc2)c2nc3ccccc3nc21	3	17	.	7	6	-1	.
CC(C)C(=O)Nc1ccc(NC(=O)c2ccc(COc3ccccc3)cc2)cc1	-1	10	-2	7	0	4	.
CCOC(=O)C1=C(c2ccccc2)NC(N)=NC1c1ccc(OCc2ccc(C(=O)OC)cc2)cc1 (stereo unspecified)	5	4	46*	6	2	21	26*
Cc1cn(C2CCCCO2)c(=O)[nH]c1=O (stereo unspecified)	.	.	.	7	-2	-4	.
CC1CCN(C(=O)c2ncn3c2C(=O)NC[C@@H]3C)CC1	.	.	.	.	.	-3	.
Cc1ccc(C[n+]2c(-c3ccc(C)cc3)cc(-c3ccc(C)cc3)cc2-c2ccc(C)cc2)cc1	.	.	56*	8	21	.	14*
COc1ccc(NS(=O)(=O)c2ccc(O)c(NC(=O)c3ccc(S(=O)(=O)N4CCCCCC4)cc3)c2)cc1	9	-7	0	23	-2	1	.
CCC(=O)N(CC)C1=C(O)c2ccccc2C(=O)C1=O	-1	16	73*	-8	-7	11	12*
CCn1c(-c2ccccc2)c(C(=O)CCl)c2ccccc21	4	18	40*	0	6	-6	1.6*
CCOC1=C2CN(S(=O)(=O)c3ccc(C)cc3)[C@H](c3ccccc3)C[C@@H]2N(S(=O)(=O)c2ccc(Br)cc2)[C@H](c2ccccc2)C1	.	.	.	.	-1	-11	.
CC(=O)c1c(C)[nH]c(C(=O)OCC(=O)Nc2ccc([N+](=O)[O-])cc2Cl)c1C	-3	-8	2	5	2	-4	.
CCOC(=O)C1=C(C)NC(SCc2cc(=O)[nH][nH]2)=C(C#N)C1c1cccs1 (stereo unspecified)	-2	-6	70*	10	-2	9	20*
CC(=O)c1cccc(OCC(O)CNCC2COc3ccccc3O2)c1 (stereo unspecified)	1	-5	-5	17	-1	-6	.
O[C@@H](c1cc(C(F)(F)F)nc2c(C(F)(F)F)cccc12)[C@H]1CCCCN1	.	.	-5	-11	-4	1	.
SMILES	3CLpro inhibitor	VHR inh abs	RecA intein inh	GDH-TPI counter	Mtb FBA inh	CCHF vOTU inh	GFP chromo cs
O=C(CCl)N1c2ccccc2OCC1c1ccccc1 (stereo unspecified)	6	23	81*	-5	-7	12	4.5*
COc1ccc(CC(=O)Nc2ccc3c(C(F)(F)F)cc(=O)oc3c2)cc1OC	3	16	-4	19	0	-15	.
O=C1C(Cl)=C(N2CCCCCC2)C(=O)N1c1ccccc1	3	8	36*	5	2	13	28*
CCOCCCn1c(=NC(C)=O)c(C(=O)OCC)cc2c(=O)n3ccccc3nc21	-2	-4	i	2	12	-15	.
O=[N+]([O-])c1c(NCc2ccco2)ccc2nonc12	4	12	42*	-9	0	10	20*
COc1ccc(CN2CCOCCOCCOCC2)cc1	-4	-3	-2	12	-2	-6	.
CC1=NN(c2ccccc2)C(=O)/C1=C\c1cc(C)n(-c2cccnc2)c1C	-2	-4	33*	4	0	-8	31*
CC(C)(C)c1ccc(-n2nc(C#N)c(Cl)cc2=O)cc1	8	-33	93*	8	4	8	2.6*
C/C(=N\NC(=O)Cc1ccc(F)cc1)c1ccc(O)cc1	3	-7	0	4	-1	5	.
Cc1cc(C(=O)Nc2nncs2)oc1C	1	-10	-1	17	2	7	.
Cc1[nH]nc2c1C1(CCN(Cc3ccccc3)CC1)C(C#N)=C(N)O2	-3	24	85*	12	3	1	14*
CCN(c1ccccc1)c1cc2ccccc2c(=O)[nH]1	9	-17	65*	18	4	-13	31*
COc1cc([C@@H]2Oc3cc(C4Oc5cc(O)cc(O)c5C(=O)[C@H]4O)ccc3O[C@H]2CO)ccc1O (stereo partly specified)	.	.	.	26	-1	.	.
Cc1cc2oc(=O)c3c(c2cc1OC(=O)c1ccco1)CCCC3	-4	11	-2	14	4	2	.
O=c1[nH]c(O)c(N=Nc2cc([N+](=O)[O-])ccc2O)c(=O)[nH]1	5	22	73*	14	-26	25	12*
O=C(c1c[nH]c(C(=O)C(Cl)(Cl)Cl)c1)c1c(F)cccc1F	5	7	14	5	2	-4	.
O=[N+]([O-])c1cc(S(=O)(=O)C(F)(F)F)ccc1Sc1nc2ccccc2s1	-7	22	85*	4	-2	2	0.25*
COC(=O)CS(=O)(=O)c1nnc([C@H](Cc2ccccc2)NC(=O)OC(C)(C)C)o1	-2	-10	69*	1	5	11	14*
CCc1ccc(C(O)c2ncc(-c3cccc4ccccc34)[nH]2)cc1 (stereo unspecified)	.	.	.	6	25	11	.
C/C(CC(=O)Nc1ccc(F)cc1F)=N\NC(=O)C(=O)N1CCCCC1	-5	33	78*	.	.	.	11*
CCOC(=O)C1=NOC(C(C)=O)(C(=O)Nc2cc(C)cc(C)c2)C1 (stereo unspecified)	.	.	.	.	.	-4	.
CC(C)(C)NC(=O)C(c1cccs1)N(CC1CCCO1)C(=O)c1ccc(-c2ccccc2)[nH]1 (stereo unspecified)	4	26	33*	10	-3	21	>38
